Four molecules from PubChem BioAssay can be followed below.

Records with an inconclusive call do not appear. Activity calls are given as the source filed them.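 The calls were made as follows, unless noted: active = GFP signal, as percent of the solvent control, above the screen mean plus 3 SD, about 149; inconclusive = no reading because the compound's own fluorescence upset strain identification; inactive = the rest.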

Experiment [1] is described as follows: rapamycin-like changes in RPL19A-GFP expression – cell-based, S. cerevisiae, multiplex flow cytometry, primary screen (AID 1862; in the data active = percent of DMSO control GFP below about 86%;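 also: lower values mimic rapamycin by blocking the RPL19A rise seen in DMSO cells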). The settings on record: S. cerevisiae RPL19A-GFP strain, flow cytometry fluorescence, 3 h; at 10 µM; stronger effect = lower value. Background: Flow cytometry measures light scatter and fluorescence of single cells or particles in a stream.

Experiment [2] in a line: TOR pathway GLN3 branch reporter MEP2-GFP changes – S. cerevisiae, multiplex flow cytometry, primary screen (AID 1867;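 active = GFP response, as percent of the DMSO control, above the screen-wide mean plus 3 SD, about 139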;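 also: median GFP channel fluorescence of barcode-gated MEP2-GFP cells measured by flow cytometry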). Conditions: S. cerevisiae MEP2-GFP strain, 3 h, at 10 µM, stronger effect = higher value, 100% means same as DMSO wells.
Experiment [3] can be described thus: TOR pathway RTG branch CIT2 reporter changes – S. cerevisiae, GFP fusion, multiplex flow cytometry, primary screen (AID 1870;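 active = percent response above a set limit, the screen-wide mean plus 3 SD, cut at about 130% in these data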;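 also: barcoded CIT2-GFP strain pooled with four other GFP strains with rapamycin as positive control; median GFP fluorescence per well over plate mean of DMSO wells so 100% = DMSO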). The settings on record: S. cerevisiae CIT2-GFP expression, 3 h, at 10 µM, stronger effect = higher value.
A short description of experiment [4]: TOR pathway LAP4-GFP level changes – S. cerevisiae, multiplex flow cytometry, primary screen (AID 1873). The settings on record: S. cerevisiae LAP4-GFP expression, 3 h, at 10 µM, stronger effect = higher value.
The nature of experiment [5]: yeast AGP1-GFP level changes, GLN3 branch – cell-based, multiplex flow cytometry, S. cerevisiae, primary screen (AID 1887;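 active = GFP signal above the screen-wide mean plus 3 SD, that is over about 124.5% of the solvent control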;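 also: AGP1-GFP fusion strain of S. cerevisiae within a five-strain barcoded multiplex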). The settings on record: 3 h, at 10 µM, stronger effect = higher value.
Experiment [6] in a line: reduced mouse 2C T cell binding to pMHC/ICAM-1 vesicles – MLPCN validation set, flow cytometry, LFA-1/ICAM-1 modulator project, pilot screen (AID 2523;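 active = response below a set limit, under 55% cells CD8-positive and vesicle-bound, and CD8 cells' 90th-percentile brightness under 279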;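 as to vesicle binding response: mean PE anti-B7-1 fluorescence of CD8+ cells relative to row control; 100% = QL9-loaded vesicles with DMSO vehicle in the same plate row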). The settings on record: 2C mouse CD8+ T cells, at 7 µM, stronger effect = lower value; double positive events: measured here: CD8+/vesicle+ event percentage.
Experiment [7] concerns the target Integrin beta-1 (Homo sapiens) + Integrin alpha-4 (Homo sapiens) (UniProt P13612+P05556). Put plainly: alpha4beta1 integrin LIBS antibody binding reduction – U937 cells, HUTS-21 mAb, flow cytometry, validation set, VLA-4 allosteric modulator project, pilot screen (AID 2674;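 active = inhibition above 50%, about 3 SD of the validation set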;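 also: antibody binding induced by the VLA-4 ligand LDV present at three times its Kd; 0% = LDV ligand with antibody and no compound and 100% = antibody without LDV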). Conditions: HUTS-21 LIBS mAb binding, at 6.7 µM, stronger effect = higher value, binding induced by LDV ligand.

Experiment [8] is described as follows: calorie-restriction mimetic ROS inhibitors, yeast – validation compound set, pilot screen (AID 2706;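 active = superoxide response below 65% of plate, a cut near 3 SD across the whole screen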;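 also: yeast exposed to compound for one week at 30 degrees C before staining; 100% = mean of all compound wells on the same plate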). The settings on record: S. cerevisiae aging, superoxide DHE fluorescence; at 10 µM; stronger effect = lower value.
Experiment [9] concerns the target Beta-adrenergic receptor kinase 1 (Homo sapiens) (UniProt P25098). Put plainly: GRK2 binders displacing RNA aptamer, biochemical, validation, human GRK2, bead flow cytometry (AID 488806;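 active = aptamer binding inhibition above 30%, about 3 SD of noise from non-fluorescent compounds; inactive = inhibition at or below 30%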). The settings on record: bead-bound GRK2, FAM-aptamer displacement, at 10 µM, stronger effect = higher value.
The target of experiment [10] is Beta-2 adrenergic receptor (Homo sapiens) (UniProt P07550). Put plainly: agonist-induced loss of surface beta2AR – cell-based, FAP fluorogen, flow cytometry, validation set, pilot screen (AID 504459;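 active = percent response above 42, roughly 3 SD of non-fluorescent test compounds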;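 also: agonist-driven loss of surface beta2AR via internalization measured by FAP dye flow cytometry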). Conditions: Am2.2-beta2AR cells, at 10 µM, stronger effect = higher value.
Chain of Beta-2 adrenergic receptor (Homo sapiens) (P07550 whole entry, looked up): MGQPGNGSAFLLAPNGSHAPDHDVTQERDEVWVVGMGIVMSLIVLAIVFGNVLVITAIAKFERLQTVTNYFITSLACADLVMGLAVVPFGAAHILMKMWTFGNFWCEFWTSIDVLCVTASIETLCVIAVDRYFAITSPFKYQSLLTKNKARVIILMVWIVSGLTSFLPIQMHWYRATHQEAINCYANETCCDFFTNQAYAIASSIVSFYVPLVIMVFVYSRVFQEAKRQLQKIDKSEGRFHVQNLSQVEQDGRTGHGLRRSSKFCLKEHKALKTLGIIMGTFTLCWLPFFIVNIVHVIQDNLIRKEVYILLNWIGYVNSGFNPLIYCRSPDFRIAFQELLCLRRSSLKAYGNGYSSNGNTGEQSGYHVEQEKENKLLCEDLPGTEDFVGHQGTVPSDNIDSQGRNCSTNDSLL
Experiment [11] deals with AP-2 complex subunit beta (Homo sapiens) (UniProt P63010). The experiment is described as follows: beta-arrestin/AP2 interaction blockers – biochemical, validation set, GST-AP2 beads, flow cytometry, pilot screen (AID 504541;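 active = inhibition above 54%, about 3 SD of non-fluorescent compounds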;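 also: AP2 carries R879A mutation and is captured from E. coli lysate; bead-bound FITC arrestin peptide fluorescence measuring arrestin peptide binding to AP2; 0% = DMSO wells and 100% = excess unlabeled arrestin peptide control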). The settings on record: FITC arrestin peptide, at 10 µM, stronger effect = higher value, AP2 beta2 appendage fragment, R879A mutant.
Chain of AP-2 complex subunit beta (Homo sapiens) (P63010 whole entry, looked up, the tested form may be a part, one chain of several): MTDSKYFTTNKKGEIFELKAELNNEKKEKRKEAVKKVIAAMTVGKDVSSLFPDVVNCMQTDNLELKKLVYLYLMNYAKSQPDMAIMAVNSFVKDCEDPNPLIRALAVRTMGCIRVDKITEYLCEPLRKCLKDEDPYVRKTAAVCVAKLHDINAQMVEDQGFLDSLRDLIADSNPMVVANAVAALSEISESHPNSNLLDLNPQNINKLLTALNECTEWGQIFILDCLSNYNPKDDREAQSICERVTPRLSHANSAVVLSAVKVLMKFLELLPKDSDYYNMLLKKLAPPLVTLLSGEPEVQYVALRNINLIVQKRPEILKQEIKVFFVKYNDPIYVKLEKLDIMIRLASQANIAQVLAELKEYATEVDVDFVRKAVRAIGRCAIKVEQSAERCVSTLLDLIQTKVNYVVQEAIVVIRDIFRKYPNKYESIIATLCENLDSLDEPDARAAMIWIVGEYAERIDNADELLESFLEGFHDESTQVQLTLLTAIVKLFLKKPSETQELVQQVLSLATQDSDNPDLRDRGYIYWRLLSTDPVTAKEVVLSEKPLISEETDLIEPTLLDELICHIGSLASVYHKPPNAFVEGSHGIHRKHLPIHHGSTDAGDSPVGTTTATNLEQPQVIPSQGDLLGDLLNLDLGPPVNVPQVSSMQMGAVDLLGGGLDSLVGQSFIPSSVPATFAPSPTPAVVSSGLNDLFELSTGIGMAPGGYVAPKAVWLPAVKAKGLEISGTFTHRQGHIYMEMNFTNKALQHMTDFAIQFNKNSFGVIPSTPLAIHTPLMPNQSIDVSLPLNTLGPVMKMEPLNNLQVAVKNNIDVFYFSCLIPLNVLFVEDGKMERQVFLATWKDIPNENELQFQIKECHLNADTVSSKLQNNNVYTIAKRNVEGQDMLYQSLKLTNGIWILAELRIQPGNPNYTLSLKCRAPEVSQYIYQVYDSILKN
Experiment [12] in a line: cytosolic pH regulators acting via V-ATPase – S. cerevisiae, pHLuorin, HTS validation (AID 504600; in the data active = response above about 15%;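 also: plate controls were DMSO for no effect and reference compound for full effect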). The settings on record: V-ATPase proton transport, at 10 µM, stronger effect = higher value.
Experiment [13] has as its system anti-desmoglein-3 scFv antibody binding to human DSG3. The experiment is described as follows: blockers of pathogenic pemphigus antibody–desmoglein-3 binding – biochemical, validation compound set, bead-based, flow cytometry, pilot screen (AID 588368;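 active = binding below the plate cutoff, the plate median minus 3 SD, with a reading above zero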;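 also: signal is the median channel fluorescence of bead-bound GFP antibody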). The settings on record: Protein G beads, DSG3-Fc, scFv-GFP binding, at 10 µM, stronger effect = lower value.
The nature of experiment [14]: Nile Red efflux blockade in pump-expressing yeast – validation compound set, multiplex, phenotypic, pilot screen (AID 588506;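 active = efflux inhibition above 0.42, the validation set average plus 4 SD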;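 also: Nile Red retained in cells so higher fluorescence means more efflux inhibition; 0 = negative control wells and 1 = enniatin B 25 µM full block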). The settings on record: S. cerevisiae pump-expressing triplex, Nile Red efflux flow cytometry; at 10 µM; stronger effect = higher value; the pumps come from Candida albicans.
The target of experiment [15] is ATP-binding cassette sub-family B member 6 (Homo sapiens) (UniProt Q9NP58). Put plainly: blockers of ABCB6-driven porphyrin uptake – K562-ABCB6 cells, flow cytometry, validation set, pilot screen (AID 588550;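 active = inhibition above the screen-wide mean plus 3 SD, about 51%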;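 also: 0% = DMSO wells and 100% = benzethonium chloride 70 µM positive control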). Conditions: K562-ABCB6 porphyrin accumulation, 1 h, at 10 µM, stronger effect = higher value.
Chain of ATP-binding cassette sub-family B member 6 (Homo sapiens) (Q9NP58 whole entry, looked up): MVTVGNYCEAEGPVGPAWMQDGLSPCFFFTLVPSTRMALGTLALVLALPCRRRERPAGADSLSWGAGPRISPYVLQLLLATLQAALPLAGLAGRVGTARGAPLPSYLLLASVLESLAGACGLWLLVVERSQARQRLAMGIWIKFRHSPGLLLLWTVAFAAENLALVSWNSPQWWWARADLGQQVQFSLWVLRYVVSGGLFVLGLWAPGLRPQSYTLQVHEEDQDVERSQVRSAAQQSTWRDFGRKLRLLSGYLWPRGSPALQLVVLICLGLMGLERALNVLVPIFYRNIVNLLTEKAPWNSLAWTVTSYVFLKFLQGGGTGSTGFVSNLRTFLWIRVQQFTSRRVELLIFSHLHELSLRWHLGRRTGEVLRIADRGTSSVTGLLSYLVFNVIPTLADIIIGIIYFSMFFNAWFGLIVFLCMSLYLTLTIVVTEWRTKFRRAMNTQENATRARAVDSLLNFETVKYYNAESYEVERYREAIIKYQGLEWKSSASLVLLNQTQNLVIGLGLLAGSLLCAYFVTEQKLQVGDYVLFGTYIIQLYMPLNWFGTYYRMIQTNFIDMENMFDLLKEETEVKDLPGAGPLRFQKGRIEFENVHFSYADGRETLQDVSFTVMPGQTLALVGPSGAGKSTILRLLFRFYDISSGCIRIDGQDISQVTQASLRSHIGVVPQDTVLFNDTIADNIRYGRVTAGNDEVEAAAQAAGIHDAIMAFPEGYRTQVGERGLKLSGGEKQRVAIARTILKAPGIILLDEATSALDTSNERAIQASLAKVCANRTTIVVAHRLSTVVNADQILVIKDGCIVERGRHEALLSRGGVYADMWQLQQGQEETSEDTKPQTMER
Experiment [16] is described as follows: AML differentiation inducers, ER-HoxA9 marrow cells – cell-based, GFP/MAC1 double positive, flow cytometry, validation set, primary screen (AID 588685;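 active = differentiation response of at least 50%, scaled between solvent and reference control, from cells with both markers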;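 also: compound exposure lasts four days before antibody staining and flow analysis; 0% = DMSO wells and 100% = 5 µM fulvestrant positive control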). The settings on record: stronger effect = higher value, normalized: vehicle 0, fulvestrant 100.

Chain of Integrin beta-1 (Homo sapiens) + Integrin alpha-4 (Homo sapiens) (P05556 whole entry, looked up): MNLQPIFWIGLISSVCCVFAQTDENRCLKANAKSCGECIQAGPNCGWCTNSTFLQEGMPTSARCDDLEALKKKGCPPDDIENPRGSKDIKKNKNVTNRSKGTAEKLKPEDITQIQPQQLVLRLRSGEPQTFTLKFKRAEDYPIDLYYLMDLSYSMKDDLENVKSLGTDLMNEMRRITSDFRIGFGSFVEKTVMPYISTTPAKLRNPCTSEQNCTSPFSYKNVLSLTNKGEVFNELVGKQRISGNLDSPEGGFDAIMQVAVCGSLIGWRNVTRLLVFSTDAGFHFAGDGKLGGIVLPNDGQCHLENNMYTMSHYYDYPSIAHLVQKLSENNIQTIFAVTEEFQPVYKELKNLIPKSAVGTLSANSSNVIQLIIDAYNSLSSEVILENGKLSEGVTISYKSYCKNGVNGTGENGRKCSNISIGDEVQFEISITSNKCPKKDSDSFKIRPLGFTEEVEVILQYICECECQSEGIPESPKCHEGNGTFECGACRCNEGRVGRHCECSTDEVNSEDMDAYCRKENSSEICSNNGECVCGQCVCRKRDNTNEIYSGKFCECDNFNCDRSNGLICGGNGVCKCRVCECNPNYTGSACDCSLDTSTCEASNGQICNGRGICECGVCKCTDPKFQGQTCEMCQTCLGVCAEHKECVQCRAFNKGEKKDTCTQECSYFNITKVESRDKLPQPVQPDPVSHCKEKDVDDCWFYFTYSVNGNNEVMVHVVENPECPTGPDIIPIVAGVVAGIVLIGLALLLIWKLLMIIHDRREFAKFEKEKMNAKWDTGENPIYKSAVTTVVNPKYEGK
Chain of Integrin beta-1 (Homo sapiens) + Integrin alpha-4 (Homo sapiens) (P13612 whole entry, looked up): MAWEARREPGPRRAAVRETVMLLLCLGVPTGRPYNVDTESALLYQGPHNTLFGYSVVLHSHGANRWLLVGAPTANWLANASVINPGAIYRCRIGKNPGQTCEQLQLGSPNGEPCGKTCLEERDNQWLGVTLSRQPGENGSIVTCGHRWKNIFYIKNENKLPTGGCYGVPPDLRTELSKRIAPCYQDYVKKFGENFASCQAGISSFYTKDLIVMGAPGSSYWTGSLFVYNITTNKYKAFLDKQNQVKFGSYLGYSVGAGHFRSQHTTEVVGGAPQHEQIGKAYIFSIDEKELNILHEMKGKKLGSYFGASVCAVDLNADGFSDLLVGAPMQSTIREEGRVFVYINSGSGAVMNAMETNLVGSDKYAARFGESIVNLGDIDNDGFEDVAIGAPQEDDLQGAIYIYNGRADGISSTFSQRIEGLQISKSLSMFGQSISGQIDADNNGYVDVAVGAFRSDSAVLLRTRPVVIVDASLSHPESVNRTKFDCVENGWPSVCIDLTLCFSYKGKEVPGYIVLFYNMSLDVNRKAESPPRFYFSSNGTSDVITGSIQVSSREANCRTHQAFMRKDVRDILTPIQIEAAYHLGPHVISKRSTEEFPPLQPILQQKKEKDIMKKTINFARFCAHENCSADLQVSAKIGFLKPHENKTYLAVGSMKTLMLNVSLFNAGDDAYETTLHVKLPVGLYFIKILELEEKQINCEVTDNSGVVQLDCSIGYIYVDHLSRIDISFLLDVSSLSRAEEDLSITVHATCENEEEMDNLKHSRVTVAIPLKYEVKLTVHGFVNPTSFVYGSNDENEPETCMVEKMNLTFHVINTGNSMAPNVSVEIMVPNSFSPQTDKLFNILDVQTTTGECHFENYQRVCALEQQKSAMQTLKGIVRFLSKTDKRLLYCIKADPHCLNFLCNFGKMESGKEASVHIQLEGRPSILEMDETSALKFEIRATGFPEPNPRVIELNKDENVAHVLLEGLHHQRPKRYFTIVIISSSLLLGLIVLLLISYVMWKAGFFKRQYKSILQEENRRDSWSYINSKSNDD
Chain of Beta-adrenergic receptor kinase 1 (Homo sapiens) (P25098 whole entry, looked up): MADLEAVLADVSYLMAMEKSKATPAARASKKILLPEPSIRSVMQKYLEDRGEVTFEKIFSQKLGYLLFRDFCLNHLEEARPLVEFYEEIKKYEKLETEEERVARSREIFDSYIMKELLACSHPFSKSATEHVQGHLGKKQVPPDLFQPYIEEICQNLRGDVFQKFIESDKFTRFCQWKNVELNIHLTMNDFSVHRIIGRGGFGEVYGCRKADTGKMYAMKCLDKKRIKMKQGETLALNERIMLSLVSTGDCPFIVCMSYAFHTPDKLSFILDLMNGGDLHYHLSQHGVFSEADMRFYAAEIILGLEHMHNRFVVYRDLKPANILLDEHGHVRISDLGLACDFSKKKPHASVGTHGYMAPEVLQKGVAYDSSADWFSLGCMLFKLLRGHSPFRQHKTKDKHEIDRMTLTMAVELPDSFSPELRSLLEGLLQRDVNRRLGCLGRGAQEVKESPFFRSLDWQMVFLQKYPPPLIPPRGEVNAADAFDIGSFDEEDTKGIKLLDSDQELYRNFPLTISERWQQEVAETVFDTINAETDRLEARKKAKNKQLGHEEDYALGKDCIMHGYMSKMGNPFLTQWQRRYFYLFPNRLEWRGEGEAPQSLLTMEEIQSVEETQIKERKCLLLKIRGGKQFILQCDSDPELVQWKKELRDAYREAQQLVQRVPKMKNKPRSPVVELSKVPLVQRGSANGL

The inhibition is the relative decrease from the control value, in per cent. As to `CCCn1c(=O)c2[nH]c(C3CCCC3)nc2n(CCC)c1=O`, the percent of DMSO control GFP in experiment [1] is 92.6% (inactive). Moreover, the GFP response vs DMSO was 137% (inactive) in experiment [2] and 82.5% (inactive) in experiment [4]. In addition, in experiment [3], the percent response of DMSO control is 102% (inactive). In experiment [5], the GFP response, % of DMSO is 88.7% (inactive). Also, in experiment [6], the double positive events worked out at 62.8%. In [6], the vesicle binding response was 193% (inactive). Further, the results for the inhibition in experiment [7], in experiment [11] and in experiment [15] were 0.64% (inactive), -0.16% (inactive) and 7% (inactive), respectively. The superoxide response (% of plate) in experiment [8] is 93.3% (inactive). The aptamer binding inhibition in experiment [9] was 4% (inactive). Further, the response is -5.24% (inactive) in [10] and -6.35% (inactive) in experiment [12]. In addition, in experiment [13], the binding (% of control) was 102% (inactive). Besides, the efflux inhibition (fraction of control) in experiment [14] is -0.13 (inactive). Further, in experiment [16], the differentiation response is 2.46% (inactive).
For the molecule `COc1ccc(OC)c(C(=O)c2coc3ccc(O)cc23)c1`, in experiment [1], the percent of DMSO control GFP is 98.7% (inactive). Also, the GFP response vs DMSO in [2] was 109% (inactive); in experiment [4], 146% (inactive). Further, in [3], the percent response of DMSO control is 94.4% (inactive). Moreover, the GFP response, % of DMSO in experiment [5] was 109% (inactive). In experiment [6], this molecule returned a double positive events of 63.7%. Also, the vesicle binding response in experiment [6] was 192% (inactive). Further, the inhibition in experiment [7] was -2.82% (inactive); in experiment [11] it was -14.6% (inactive); in [15] it was 0% (inactive). In addition, in experiment [8], the superoxide response (% of plate) was 88.2% (inactive). Besides, the aptamer binding inhibition in [9] was 2% (inactive). The response in experiment [10] was -29.6% (inactive); in [12], 4.67% (inactive). Further, the binding (% of control) in experiment [13] was 103% (inactive). Also, the efflux inhibition (fraction of control) in [14] was -0.04 (inactive). Moreover, the differentiation response in experiment [16] is 0.92% (inactive).
In the case of `CCC(C)NCCOCCOc1ccc(Cl)cc1Br` (stereo not drawn), in experiment [1], the percent of DMSO control GFP was 103% (inactive). For the same molecule, the values for the GFP response vs DMSO in experiment [2] and in experiment [4] were 102% (inactive) and 100% (inactive), respectively. For the same molecule, the percent response of DMSO control in experiment [3] is 102% (inactive). The GFP response, % of DMSO in experiment [5] is 103% (inactive). Also, the double positive events in experiment [6] was 61.4%. For the same molecule, the vesicle binding response in experiment [6] is 142% (inactive). For the same molecule, the values for the inhibition in experiment [7], in experiment [11] and in experiment [15] were 0.25% (inactive), 57.1% (active) and -14% (inactive), respectively. Besides, the superoxide response (% of plate) in experiment [8] is 98% (inactive). Also, the aptamer binding inhibition in [9] was -7% (inactive). Moreover, the values for the response in [10] and in experiment [12] were -3.72% (inactive) and -10.6% (inactive), respectively. The binding (% of control) in [13] was 95.8% (inactive). For the same molecule, the efflux inhibition (fraction of control) in [14] was -0.16 (inactive). The differentiation response in experiment [16] was -4.57% (inactive).
`CCOC(=O)C1C(=O)OC(C)(C)C1C(C)C(=O)c1ccc(C)cc1` (stereo not drawn): the percent of DMSO control GFP in experiment [1] was 100% (inactive). Further, the GFP response vs DMSO is 103% (inactive) in experiment [2] and 110% (inactive) in [4]. In addition, the percent response of DMSO control in experiment [3] is 93.1% (inactive). In [5], the GFP response, % of DMSO was 116% (inactive). This molecule registered a double positive events in [6] of 61.9%. Besides, the vesicle binding response in experiment [6] is 218% (inactive). Moreover, the values for the inhibition in experiment [7], in [11] and in [15] were -6.23% (inactive), -19% (inactive) and 5% (inactive), respectively. The superoxide response (% of plate) in experiment [8] was 118% (inactive). Also, the aptamer binding inhibition in experiment [9] is 3% (inactive). Further, the figures for the response in [10] and in experiment [12] were -17.2% (inactive) and -5.62% (inactive), respectively. The binding (% of control) in [13] was 102% (inactive). The efflux inhibition (fraction of control) in [14] is -0.09 (inactive). For the same molecule, the differentiation response in [16] was 13.7% (inactive).
